For 88 variants, enrichment ratio results are on record in a collection of fitness landscapes (doi:10.1126/science.1257360).

Sequences and labels used below:
B1: PhoQ; a variant is named by its letters at X, in order, P23837 (parent)
chain: MKKLLRLFFPLSLRVRFLLATAAVVLVLSLAYGMVALIGYSVSFDKTTFRLLRGESNLFYTLAKWENNKLHVELPENIDKQSPTMTLIYDENGQLLWAQRDVPWLMKMIQPDWLKSNGFHEIEADVNDTSLLLSGDHSIQQQLQEVREDDDDAEMTHSVAVNVYPATSRMPKLTIVVVDTIPVELKSSYMVWSWFIYVLSANLLLVIPLLWVAAWWSLRPIEALAKEVRELEEHNRELLNPATTRELTSLVRNLNRLLKSERERYDKYRTTLTDLTHSLKTPLXXLQXXLRSLRSEKMSVSDAEPVMLEQISRISQQIGYYLHRASMRGGTLLSRELHPVAPLLDNLTSALNKVYQRKGVNISLDISPEISFVGEQNDFVEVMGNVLDNACKYCLEFVEISARQTDEHLYIVVEDDGPGIPLSKREVIFDRGQRVDTLRPGQGVGLAVAREITEQYEGKIVAGESMLGGARMEVIFGRQHSAPKDE

The full ranking holds about 140,000 sequences; the median of “enrichment ratio after two sorts for PhoP signalling” is about 0, and the highest 2% start at about 11. This is one part of a sample in which the highest values are shown more often than they occur. Some results are limits rather than exact numbers.

The assay covers variants of B1. Put plainly: enrichment ratio after two sorts for PhoP signalling (ratio (wild type AVST 3.29)); higher = more functional. The settings on record: with PhoP (E. coli).
For the variant TPCV, the enrichment ratio is ≤ 0.25. Regarding HIPN, the enrichment ratio is ≤ 0.25. For the variant WRHY, the enrichment ratio was ≤ 0.25.

GDYV: the enrichment ratio is ≤ 0.25. For LQVN, the enrichment ratio was ≤ 0.25. In the case of DQMY, the enrichment ratio is ≤ 0.25. The value for VHFI was ≤ 0.25; that for FDRQ was ≤ 0.25; that for LRHY was ≤ 0.25. In the case of FSLQ, the enrichment ratio came to 11.8. For the variant FCLQ, the enrichment ratio was found to be 6.86. For the variant KSLQ, the enrichment ratio is ≤ 0.25. In the case of LNSK, the enrichment ratio was ≤ 0.25. As for TCWM, the enrichment ratio was ≤ 0.25. The same measure for VECM: 0.698. For TCGM, the enrichment ratio worked out at 15.3. TCTM: the enrichment ratio came out at 21.1.

As to TCNM, the enrichment ratio amounted to 1.24.

Regarding TCYN, the enrichment ratio came out at 3.25. As to TCCM, the enrichment ratio was 20.

In the case of QECM, the enrichment ratio was ≤ 0.25. FCTM: the enrichment ratio was ≤ 0.25.

Regarding TCIM, the enrichment ratio was 0.447.

Turning to TCYM, the enrichment ratio came to 12.1.

Take TCYA: the enrichment ratio worked out at 1.75. On to IMKY, for which the enrichment ratio was ≤ 0.25. On to VMEY, for which the enrichment ratio was ≤ 0.25. The value for TYKQ was ≤ 0.25; that for IGCI was ≤ 0.25; that for THAC was 6.19. The value for SQFC was ≤ 0.25; that for WRVD was ≤ 0.25. For ISHC, the enrichment ratio is ≤ 0.25. As to YTMN, the enrichment ratio is ≤ 0.25. In the case of EMDR, the enrichment ratio is ≤ 0.25. The same measure for DSWL: ≤ 0.25; for RECW: ≤ 0.25; for FMGG: ≤ 0.25. Take EQVK: the enrichment ratio was ≤ 0.25. Consider TCCI, for which the enrichment ratio is 7.17. In the case of VECQ, the enrichment ratio came to 8.23. For the variant TCCQ, the enrichment ratio was 12.5. Turning to TCKQ, the enrichment ratio was ≤ 0.25. As to VECK, the enrichment ratio was ≤ 0.25.

Take TCCK: the enrichment ratio is 21.6. As for TDEN, the enrichment ratio is ≤ 0.25. Turning to QTMG, the enrichment ratio was ≤ 0.25. As to DPLR, the enrichment ratio is ≤ 0.25. Take SCTD: the enrichment ratio is ≤ 0.25. With SCTS, the enrichment ratio was found to be 14.9. In the case of SCTH, the enrichment ratio came out at 9.21. With SCTA, the enrichment ratio came out at 12.7. As for SCTC, the enrichment ratio came out at 7.94. Take SCTK: the enrichment ratio turned out to be 7.2. The value for LRRQ was ≤ 0.25. NIGG: the enrichment ratio is ≤ 0.25.

For the variant LVAY, the enrichment ratio is ≤ 0.25. The same measure for HFFS: ≤ 0.25. On to PHFW, for which the enrichment ratio was ≤ 0.25.

STAF: the enrichment ratio came out at 7.65. Turning to MAAF, the enrichment ratio was ≤ 0.25. KMAF: the enrichment ratio is ≤ 0.25.

On to MIAF, for which the enrichment ratio was found to be 14.

For the variant KCAF, the enrichment ratio was ≤ 0.25.

MKAF: the enrichment ratio was ≤ 0.25. SRAF: the enrichment ratio was ≤ 0.25. In the case of SCAF, the enrichment ratio was 16.3. Take WIAF: the enrichment ratio was ≤ 0.25. The same measure for MSAF: 3.4.

On to MCAF, for which the enrichment ratio is 32.1. The same measure for MMAF: 13; for LHIP: ≤ 0.25; for RPYE: ≤ 0.25. AWSD: the enrichment ratio was ≤ 0.25. For the variant WEIC, the enrichment ratio was ≤ 0.25. As to FTRG, the enrichment ratio was ≤ 0.25. For the variant AQMD, the enrichment ratio is ≤ 0.25. Regarding LIFC, the enrichment ratio was ≤ 0.25. With PKNW, the enrichment ratio is ≤ 0.25. Regarding FRIG, the enrichment ratio is ≤ 0.25. For LEYC, the enrichment ratio worked out at 4.32. The value for WRGG was ≤ 0.25. For TYVG, the enrichment ratio was determined as 0.756. Take TYCA: the enrichment ratio came to 12.1. With TYHG, the enrichment ratio is ≤ 0.25.

Take TYMG: the enrichment ratio stood at 14.3. In the case of TYCE, the enrichment ratio is ≤ 0.25. As to TYCI, the enrichment ratio was ≤ 0.25.
